# Data as given in PubChem BioAssay AID463173 (ICCB-Longwood Screening Facility, Harvard Medical School, 2010).
# In all, about 52,000 compounds went through this assay and about 1,700 (3.3%) were called active. This is one part of a sample in which actives are shown more often than they occur. Values without a mark were called inactive. Rule as the data show it: active = survival mostly below about 52% (no sharp cut-off); inactive = mostly above about 56%.
# System: Wild type
# Test: growth inhibition of S. aureus wild type versus tarO mutant, primary screen, teichoic acid synthesis inhibitors, RN4220, OD600 (AID 463173)
# Conditions: S. aureus RN4220 wild type/DeltatarO growth, OD600, 18 h, hits give low values, screened at 18.75 µg/mL (by protocol)
row,Compound,survival
1,COc1ccc(-n2c(=O)c3sc4ccccc4c3n(C)c2=O)cc1,83%
2,COC(=O)c1ccc(Cn2nnc3sc4c(c3c2=O)CCCC4)cc1,77%
3,c1ccc2c(c1)ncn2-c1ncnc2sc3c(c12)CCCC3,107%
4,COc1cc2c(cc1OC)n(CC(=O)c1ccc(C)cc1C)c(=O)n1nc(CCn3nc(C)cc3C)nc21,74%
5,CCOc1cc(Cl)c(S(=O)(=O)n2cc(C)nc2CC)cc1Cl,-7% (active)
6,COc1cc(NC(=O)N2CCN(c3cc(-c4noc(C)n4)ccc3C)CC2)cc(OC)c1OC,14% (active)
7,Cc1ccc(CNC(=O)CCc2c(C)c3ccc(O)c(C)c3oc2=O)cc1,87%
8,O=C(CCS(=O)(=O)c1cc2c(cc1Cl)NC(=O)CO2)NCc1ccccc1Cl,88%
9,NC(=S)N/N=C/c1ccc(Sc2cccc3cccnc23)o1,115%
10,CCCN(CCC)CC(O)Cn1cc(/C=C/C(=O)c2ccc(C)cc2)c2ccccc21 (stereo unspecified),-1% (active)
11,Cn1c(C(=O)NCc2ccc(Cl)cc2)cc2c(=O)n(C)c3ccccc3c21,120%
12,CCOC(=O)C1CCN(c2cc(C)c(C#N)c3nc4ccccc4n23)CC1,99%
13,CCC(Oc1ccccc1F)C(=O)Nc1cc(-c2ccccc2)no1 (stereo unspecified),66%
14,Cc1ccccc1CNC(=O)c1ccc(Cn2c(SCc3ccccc3)nc3cccnc32)cc1,-2% (active)
15,Cc1ccccc1NC(=O)CSc1nc2ccc(NC(=O)COc3ccccc3F)cc2s1,81%
16,COc1ccc(OCCn2cnc3ccccc32)cc1,107%
17,COc1ccc(C(=O)CSc2nc3cc(C(=O)NC4CCCC4)ccc3c(=O)n2CC2CCCO2)cc1 (stereo unspecified),76%
18,Cc1ccc(NC(=O)C(=O)NCC(c2ccc3c(c2)OCO3)N2CCOCC2)cc1C (stereo unspecified),45%
19,COc1ccccc1CNC(=O)COCc1cc(-c2ccc3c(c2)OCO3)on1,19%
20,Cc1ccc(C(=O)NCC(c2ccco2)S(=O)(=O)c2cccs2)cc1C (stereo unspecified),99%
21,Cc1ccc(S(=O)(=O)Cc2nc(-c3ccc(C(=O)NCCCOC(C)C)cc3)oc2C)cc1,75%
22,COC(=O)c1ccn(-c2nc(-c3ccc(Cl)cc3)cc(C(F)(F)F)n2)n1,9% (active)
23,COc1ccc(C(CC(=O)Nc2cc(Cl)c(OC)cc2OC)N2Cc3ccccc3C2=O)cc1 (stereo unspecified),-3% (active)
24,Cc1cccc2cc(C#N)c(SCC(=O)NCC3CCCO3)nc12 (stereo unspecified),103%

row,Compound,survival
1,CCn1c2ccccc2c2cc(CN3CCN(Cc4ccccc4C)CC3)ccc21,-1% (active)
2,CCOC(=O)C1CCCN(S(=O)(=O)c2ccc3[nH]c(=O)oc3c2)C1 (stereo unspecified),88%
3,CCOc1ccc(CCNC(=O)c2cc3c(s2)-c2c(C)cccc2OC3)cc1,90%
4,CCOC(=O)c1ccc(N2C(=O)c3n[nH]c(C)c3C2c2ccc(C(C)(C)C)cc2)cc1 (stereo unspecified),81%
5,O=C(CN(c1ccc(Cl)c(C(F)(F)F)c1)S(=O)(=O)c1ccccc1)Nc1cccnc1,64%
6,Cc1ccc(-n2nc(C(=O)N3CCN(c4cc(C)ccc4C)CC3)c3c4ccccc4n(C)c3c2=O)cc1,79%
7,CN=C1SC(CC(=O)NC(N)=O)C(=O)N1C (stereo unspecified),92%
8,CCCCN(CCCC)c1nc(-c2ccccc2)nc2ccccc12,-3% (active)
9,COc1ccc(-c2nnn(CC(=O)Nc3sc4c(c3C#N)CCCC4)n2)cc1,109%
10,CCN(CC)C(=O)C(C(F)(F)F)C(F)(F)F,103%
11,COC(=O)C1=NN(C(=O)c2cccc(OC)c2)C(C)(O)C1 (stereo unspecified),123%
12,COc1cccc(NC(=O)Cn2c(=O)n(Cc3ccc4c(c3)OCO4)c(=O)c3oc4ccccc4c32)c1,80%
13,CCOC(=O)c1ccc(N2C(=O)c3n[nH]c(C)c3C2c2ccc(CC)cc2)cc1 (stereo unspecified),82%
14,Cc1ccccc1Nc1nc(N)c(C(=O)c2ccccc2Cl)s1,101%
15,NC(=Nc1ccccc1)SC1CC(=O)N(c2ccccc2)C1=O (stereo unspecified),113%
16,CCOc1ccc(NC(=O)c2ccc(NC(=O)N3CCSc4ncccc43)cc2)cc1,64%
17,COc1ccccc1N1CCN(C(=O)c2cnn(-c3ccc(C)c(C)c3)c2C2CCN(C(=O)OC(C)(C)C)CC2)CC1,99%
18,COc1ccc(C2C(=O)N(C3CCCCC3)CC(=O)N2C2CCCCC2)cc1 (stereo unspecified),76%
19,O=S(=O)(NCC(c1ccco1)S(=O)(=O)c1cccs1)c1ccc(F)c(C(F)(F)F)c1 (stereo unspecified),32%
20,COc1ccc(S(=O)(=O)n2nc(C)c(S(=O)(=O)N3CCCCC3)c2C)cc1,63%
21,COc1cccc(Nc2nc3ccc(C)cc3nc2-n2nc(C)cc2C)c1,82%
22,CCc1ccccc1N1CC(c2nc3ccccc3n2CCC2CCCCC2)CC1=O (stereo unspecified),25% (active)
23,CCCCOc1ccc(C2=NC(c3ccncc3)=Nc3ccc(Br)cc3N2)cc1,-4% (active)
24,CCOc1ccc(CCNC(=O)c2csc3c2CCCCC3)cc1,81%

row,Compound,survival
1,CCc1ccc(CNC(=O)C2COc3ccccc3C2)cc1 (stereo unspecified),88%
2,COc1nnc(-c2ccc(N3CCCCC3)c(NC(=O)c3ccccc3Cl)c2)c2ccccc12,-7% (active)
3,Cc1cccc(N2C(=O)C(CC(=O)Nc3cccc(F)c3)N(Cc3cccs3)C2=O)c1 (stereo unspecified),0% (active)
4,Cc1ccc(NC(=O)C(Cc2ccccc2)n2cccc2)cc1C (stereo unspecified),13% (active)
5,Cc1cccc(NC(=O)c2cc3c(C)nn(-c4ccccc4)c3s2)c1,-2% (active)
6,CCN(CC)CCNC(=O)c1ccc2c(c1)sc1nc(-c3ccc(F)cc3)cn12,27%
7,COc1ccc(CNC(=O)c2ccc(CS(=O)(=O)c3ccccc3OC)o2)cc1,76%
8,Cc1ccc(C)c(CNC(=O)C2CCN(c3nc4ccccc4nc3C(F)(F)F)CC2)c1,88%
9,CCC(Sc1nc(-c2ccccc2F)nc2c1Cc1c(CO)cnc(C)c1O2)C(=O)Nc1cc(C)ccc1C (stereo unspecified),87%
10,CCc1ccc(-c2cc(C)no2)cc1S(=O)(=O)Nc1ccc(Cl)cc1,74%
11,Cc1cccc(N2CCN(S(=O)(=O)c3ccc(F)c(C(=O)Nc4cccc(Cl)c4C)c3)CC2C)c1 (stereo unspecified),100%
12,CCN(CC)C1=C(C(=O)c2ccccc2)NS(=O)(=O)c2ccccc21,103%
13,Cn1c(=O)c2c(-c3ccccc3)n3c(c2n(C)c1=O)C(c1ccco1)Nc1ccccc1-3 (stereo unspecified),85%
14,COc1ccc(-c2noc(C(C)NC(=O)c3ccco3)n2)cc1 (stereo unspecified),107%
15,COc1ccc(-c2nn3c(-c4ccc(C)cc4)nnc3c3ccccc23)cc1,70%
16,CS(=O)(=O)c1ccc(-c2nn[nH]n2)cc1,103%
17,CCCOc1cccc(NC(=O)c2c(-c3ccccc3Cl)noc2C)c1,71%
18,Cc1c(CCC(=O)N2CCCCC2)c(=O)oc2cc3occ(C(C)(C)C)c3cc12,74%
19,CC1CCN(C(=O)Cn2cc(SCC(=O)NCc3ccccc3)c3ccccc32)CC1,86%
20,COc1ccc(OC)c(Nc2ncnc3c2cnn3-c2cccc(Cl)c2)c1,64%
21,CCCC(C(=O)Nc1cc(C)c(Cl)cc1OC)N1Cc2ccccc2C1=O (stereo unspecified),71%
22,Cc1ccc2c(CNCCc3ccc(Cl)cc3)c(C(=O)O)n(Cc3ccc(F)cc3)c2c1,4% (active)
23,CC(C)CC(=O)NCC(c1ccc2c(c1)OCO2)N1CCN(c2ccccc2F)CC1 (stereo unspecified),76%
24,C=Cc1ccc(Cn2c(C(=O)OC)cc3sc(C)cc32)cc1,0% (active)

row,Compound,survival
1,O=C(COCc1cc(-c2ccc(F)cc2)on1)Nc1cccc(C(F)(F)F)c1,77%
2,Cc1ccc(COc2ccc3oc(-c4ccccc4)c(C(=O)O)c3c2)cc1,54%
3,CCOc1ccc(-n2c(SCC(=O)Nc3cc(C)on3)nc3c([nH]c4ccccc43)c2=O)cc1,69%
4,O=C(O)c1ccc(-c2ccc(/C=N/N3C(=O)C4C(C3=O)C3C=CC4C34CC4)o2)cc1 (stereo unspecified),110%
5,Fc1ccccc1C(NCCc1ccc(Cl)cc1)c1nnc(-c2ccccc2)o1 (stereo unspecified),-1% (active)
6,CCCOc1ccc(C2C(=O)N(C3CCCCC3)CC(=O)N2C2CCCCC2)cc1OC (stereo unspecified),77%
7,COc1ccc(C(C(=O)NCc2ccccc2)N(Cc2ccco2)C(=O)c2cnccn2)cc1 (stereo unspecified),101%
8,CC(C)C(=O)Nc1cccc(-c2nc3ccccc3o2)c1,103%
9,O=C(CN1C(=O)CSC1=O)NC1CCCCC1,104%
10,O=C(NCCS(=O)(=O)N1CCN(c2ccc(F)cc2)CC1)c1cccc(C(F)(F)F)c1,72%
11,CCn1c(CCNC(=O)C2CCCO2)nnc1SC (stereo unspecified),94%
12,Cc1ccccc1CCNC(=O)C1CCN(c2nc3ccccc3nc2C(F)(F)F)CC1,68%
13,Fc1ccc(Nc2ncnc3onc(-c4cccc(Cl)c4)c23)c(F)c1,79%
14,CCCCOC(=O)c1ccc(NC(=O)C2(c3cccs3)CCOCC2)cc1,72%
15,CCOc1ccc(-n2c(-c3ccc(OC)cc3)cc3c2CC(C)(C)CC3=O)cc1,41%
16,CCC(=O)N1c2ccccc2CC1C(=O)NCCCN1CCN(c2ccc(OC)cc2)CC1 (stereo unspecified),88%
17,COc1ccccc1N1CCN(CC(=O)N2CCCC2)CC1,94%
18,CCOC(=O)c1c(-c2ccccc2)csc1NC(=O)c1cc(-c2ccc(Cl)cc2)on1,85%
19,CS(=O)(=O)N(CC(=O)N1CCCC1)c1cccc(Cl)c1Cl,97%
20,CN1C(C(=O)NC(C)(C)C)=CC(c2ccc3c(c2)OCO3)=NS1(=O)=O,84%
21,CCC(C)Sc1oc(-c2ccco2)nc1S(=O)(=O)c1ccc(Cl)cc1 (stereo unspecified),25%
22,Cc1ccc(C)c2sc(N3CCN(C(=O)c4ccco4)CC3)nc12,159%
23,O=C(Nc1cccc2cccnc12)c1cccc2c(Br)cccc12,77%
24,CC(=O)Nc1c(C)nn(-c2ccccc2)c1N1CCC(C(=O)NCc2ccc(F)cc2)CC1,-3% (active)
